Assay results as given in PubChem BioAssay AID588413 (Sanford-Burnham Center for Chemical Genomics, 2011).
In all, about 340,000 compounds went through this assay and about 2,500 (0.74%) were called active. This is one part of a sample in which actives are shown more often than they occur. Unmarked numbers belong to inactive results.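 Rule for the calls: active = inhibition above about 55% (limit read from the data); inactive = the rest.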

Test: blockers of Gli reporter signaling – luciferase luminescence, Sufu-KO-LIGHT cells, uHTS, primary screen (AID 588413);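 note: 0% = DMSO-treated cells and 100% = wells with medium but no cells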
Conditions: Sufu-KO-LIGHT fibroblasts, at 5 µM, hits give high values

**Q.** With `COc1ccc(CNc2c(CO)cnc3c2cnn3C)cc1` as the compound, how does the inhibition read?
**A.** 25.4%

**Q.** Which inhibition does the source give for `CC1CC2=C(CC1/C=N/NC(N)=S)C(C)(C)CCC2` (centres undefined) here?
**A.** 72.7% (active)

**Q.** Which inhibition does the source give for `Cc1ccc(OCCNC(=O)CN2C(=O)NC3(CCCC3)C2=O)cc1` here?
**A.** -5.27%

**Q.** With `Cc1ccc(CN2CCN(c3ncccn3)CC2)c(C)c1` as the compound, how does the inhibition read?
**A.** 1.86%

**Q.** Which inhibition does the source give for `COc1ccc(-c2c(C#Cc3ccsc3)c3cc(-c4ccc(CN5CCOCC5)cc4)ccc3n2C)cc1` here?
**A.** 9.39%

**Q.** For `COC(=O)C1CC2=C(CC(C)(C)CC2=O)N(c2ccccc2)C1=O` (centres undefined), which inhibition is on record?
**A.** 4.81%

**Q.** For `O=C(CCc1ccccc1)Nc1ccnn1C1CCN(Cc2ccc(OCCO)cc2)CC1`, which inhibition is on record?
**A.** 11.7%

**Q.** Which inhibition does the source give for `CCc1ccc[n+](-c2nc([O-])sc2C=O)c1` here?
**A.** 6.64%

**Q.** Which inhibition does the source give for `Cc1noc(NS(=O)(=O)c2ccc(N3CC(O)=C(c4ccccc4)C3=N)cc2)c1C` here?
**A.** -2.28%

**Q.** Which inhibition does the source give for `COC(=O)c1c(C)[nH]c(C(=O)NCCc2ccc(S(N)(=O)=O)cc2)c1C` here?
**A.** -12.2%

**Q.** For `CCOC(=O)c1ccc(S(=O)(=O)N(CCO)Cc2cc3cc(OC)c(OC)cc3[nH]c2=O)cc1`, which inhibition is on record?
**A.** 1.66%

**Q.** For `c1ccc2c(c1)CSc1sccc1C2=C1CCNCC1`, which inhibition is on record?
**A.** 28.4%

**Q.** With `COC(=O)Cc1[nH]n(-c2nc3ccccc3s2)c(=O)c1C(C)=Nc1ccc(OC)cc1` as the compound, how does the inhibition read?
**A.** 79.5% (active)

**Q.** Which inhibition does the source give for `N#Cc1cccc(NC(=O)C2CCCN(C(=O)c3ccc(Cl)cc3)C2)c1` (centres undefined) here?
**A.** 0.96%

**Q.** With `COC(=O)CNC(=O)c1cc(-c2ccncc2)nc2ccccc12` as the compound, how does the inhibition read?
**A.** -8.23%

**Q.** For `Cn1ccsc1=NC(=O)c1cc(S(=O)(=O)N2CCOCC2)ccc1Cl`, which inhibition is on record?
**A.** -4.66%

**Q.** With `CN1CCN(c2cc(=O)n(-c3ccc(Cl)cc3)c(=O)[nH]2)CC1` as the compound, how does the inhibition read?
**A.** 7.35%

**Q.** For `CC(=O)Nc1ccc(Nc2c3ccccc3nc3ccccc23)cc1`, which inhibition is on record?
**A.** 75% (active)

**Q.** Which inhibition does the source give for `COc1ccc(N2CCN(C(=O)C3CCN(S(=O)(=O)c4ccc(C)cc4)CC3)CC2)cc1` here?
**A.** 18.7%

**Q.** For `CC(=O)Nc1ccc(S(=O)(=O)N2CCN(C(=O)c3ccccc3F)CC2)cc1`, which inhibition is on record?
**A.** 4.91%

**Q.** With `CN(CC(=O)Nc1cccc(F)c1)C(=O)C1=COCCO1` as the compound, how does the inhibition read?
**A.** -13.3%

**Q.** Which inhibition does the source give for `COc1cccc(Oc2ccc(N)cc2)c1` here?
**A.** -23.1%

**Q.** For `O=C(OCC(=O)N1CCc2ccccc21)C1CCCN1S(=O)(=O)c1ccc(Cl)cc1` (centres undefined), which inhibition is on record?
**A.** -11.8%

**Q.** With `Cc1ccc(C(=O)Nc2sc(Cc3ccc4c(c3)OCO4)c(C)c2C(N)=O)cc1` as the compound, how does the inhibition read?
**A.** -1.06%

**Q.** With `O=C1Cc2ccccc2Sc2ccc(Cl)cc21` as the compound, how does the inhibition read?
**A.** 3%

**Q.** Which inhibition does the source give for `CC(C)N(C(=O)CN1CCN(S(=O)(=O)c2ccc(Br)s2)CC1)C(C)C` here?
**A.** -1.96%

**Q.** With `C=CCn1cc(C(=O)NCc2ccc(Cl)cc2)c(=O)c2cc(S(=O)(=O)N(CC)CC)ccc21` as the compound, how does the inhibition read?
**A.** 9.9%

**Q.** For `CCOC(=O)CNC(=O)N1c2ccccc2Sc2ccccc21`, which inhibition is on record?
**A.** 2.43%

**Q.** For `COc1cc(C(=O)OC(C)C(=O)NCC2CCCCC2)cc(NC(=O)c2ccco2)c1OC` (centres undefined), which inhibition is on record?
**A.** 61.1% (active)

**Q.** For `CC(=O)N1CCC(C(=O)Nc2nc(-c3ccccc3)ns2)CC1`, which inhibition is on record?
**A.** -14.5%

**Q.** With `Cc1ccc(-n2ncc3c2CCCC3NC(=O)c2cnccn2)cc1C` (centres undefined) as the compound, how does the inhibition read?
**A.** 20.6%

**Q.** With `O=C(NOCc1ccccc1)c1cccc([N+](=O)[O-])c1` as the compound, how does the inhibition read?
**A.** -14.1%

**Q.** Which inhibition does the source give for `Cc1ccc(NC(=O)CN(C)CC(=O)Nc2cccc(F)c2)cc1[N+](=O)[O-]` here?
**A.** 67.2% (active)

**Q.** With `CC(=O)OCCC(C)C` as the compound, how does the inhibition read?
**A.** 57.4% (active)

**Q.** For `COc1ccc(CCC(=O)c2ccc(OC)cc2)cc1`, which inhibition is on record?
**A.** 1.15%

**Q.** For `C=CCn1c(Oc2ccc(C(=O)OC)cc2)nc2c1c(=O)n(C)c(=O)n2C`, which inhibition is on record?
**A.** 1.23%

**Q.** For `CC1(C)CCSC(/C=C/c2ccccc2)=N1`, which inhibition is on record?
**A.** 4.7%

**Q.** Which inhibition does the source give for `N#CC(C#N)=CN=c1ccn(Cc2ccc(Cl)cc2Cl)cc1` here?
**A.** 57.1% (active)

**Q.** With `COc1ccc(OC)c(Cc2nnc(CCC(=O)NC3CCCC3)o2)c1` as the compound, how does the inhibition read?
**A.** -18.7%

**Q.** Which inhibition does the source give for `Cc1ccc(-c2c[n+](CC(=O)Nc3ccccc3)c3n2CCC3)cc1` here?
**A.** -11.4%

**Q.** For `Cc1cc([N+](=O)[O-])c(-c2ccc(/C=N/n3cnnc3)o2)cc1Cl`, which inhibition is on record?
**A.** 95.2% (active)

**Q.** With `Cc1ccc(C(CNC(=O)Nc2cccc(C)c2)N2CCN(C)CC2)cc1` (centres undefined) as the compound, how does the inhibition read?
**A.** 44.3%

**Q.** With `O=C(Nc1ccccc1C(=O)NCCCn1ccnc1)c1ccc(Cl)cc1Cl` as the compound, how does the inhibition read?
**A.** 19.3%

**Q.** With `COc1ccc(Cc2nnc(N/N=C/c3ccccc3O)[nH]c2=O)cc1OC` as the compound, how does the inhibition read?
**A.** 88.1% (active)

**Q.** Which inhibition does the source give for `COCCCN(C(=O)CSCc1ccc(C)cc1)c1c(N)n(Cc2ccccc2)c(=O)[nH]c1=O` here?
**A.** -6.23%

**Q.** Which inhibition does the source give for `CC1CCc2sc(C(=O)NCC(c3ccco3)N3CCCCC3)cc2C1` (centres undefined) here?
**A.** 16.2%

**Q.** Which inhibition does the source give for `CCc1cccc2c3c([nH]c12)C(CC)(CC(=O)O)OCC3` (centres undefined) here?
**A.** -4.38%

**Q.** With `CCCCOC(=O)CNc1nnc(SCC(=O)OCC)[nH]c1=O` as the compound, how does the inhibition read?
**A.** -6.62%

**Q.** For `CCOc1cccc(/C=N/NC(=S)NCCN2CCOCC2)c1O`, which inhibition is on record?
**A.** 81.1% (active)
